# Assay results as given in PubChem BioAssay AID1645838 (ICCB-Longwood Screening Facility, Harvard Medical School, 2021).
# Hit rate of the full screen: of about 2,000 compounds, about 100 (5%) were called active. Rule as the data show it: active = z-score above about 2; inactive = the rest. The full list was thinned out, with actives kept by preference.
# Test: modulators of mitochondrial supercomplex assembly, cell-based, luminescence, Hoechst nuclei count (AID 1645838);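 also: control cybrid cells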;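 as to z-score: higher means more mitochondrial supercomplex formation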
# Settings: Cells, luminescence/Hoechst cell count ratio, supercomplex reporter; for z-score: stronger effect = higher value; for cell count: measured here: cell number, Hoechst nuclei count
# [1] = library stock concentration (final well concentration not given) 80 uM
# [2] = library stock concentration (final well concentration not given) 400 uM
# [3] = library stock concentration (final well concentration not given) 2 mM
# [4] = library stock concentration (final well concentration not given) 10 mM
# [5] = library stock concentration (final well concentration not given) 46 uM
# [6] = library stock concentration (final well concentration not given) 1.67 mM
# [7] = library stock concentration (final well concentration not given) 278 uM
compound,measurement,setting,value
CC(O)C(O)C1CNc2nc(N)[nH]c(=O)c2N1 (centres undefined),outcome,library stock 10 mM,inactive; censored for cell count
same,z-score,[1],-0.395 (inactive)
same,z-score,[2],-0.667 (inactive)
same,z-score,[3],-0.491 (inactive)
same,cell count,[1],5380
same,cell count,[2],5520
same,cell count,[3],4750
C#C[C@]1(O)CC[C@@H]2[C@@H]3CCc4cc(O)ccc4[C@@H]3CC[C@@]21C,z-score,[1],-0.386 (inactive)
same,z-score,[2],-0.396 (inactive)
same,z-score,[3],-0.217 (inactive)
same,z-score,[4],-0.397 (inactive)
same,cell count,[1],5910
same,cell count,[2],5660
same,cell count,[3],5810
same,cell count,[4],5370
C[C@H](CCCO)[C@H]1CC[C@H]2[C@@H]3[C@H](O)C[C@H]4C[C@H](O)CC[C@]4(C)[C@H]3C[C@H](O)[C@]12C,z-score,,-0.0135 (inactive)
same,cell count,,5570
CC(=NNC(=O)c1cccc(S(=O)(=O)N2CCOCC2)c1)c1cc(Cl)ccc1O,outcome,library stock 278 µM,inactive; censored for cell count
same,z-score,[5],-0.349 (inactive)
same,z-score,[6],3.11 (active)
same,z-score,[4],3.02 (active)
same,cell count,[5],7290
same,cell count,[6],2520
same,cell count,[4],1770
O=C(Nc1cccc(Br)c1)c1cccc(S(=O)(=O)N2CCCCCC2)c1,z-score,[5],-0.0641 (inactive)
same,z-score,[7],0.273 (inactive)
same,z-score,[6],0.0446 (inactive)
same,z-score,[4],-0.0353 (inactive)
same,cell count,[5],6460
same,cell count,[7],6210
same,cell count,[6],6270
same,cell count,[4],5890
O=C(O)c1cccc(S(=O)(=O)N2CCc3ccccc3C2)c1,z-score,[1],-0.371 (inactive)
same,z-score,[2],0.24 (inactive)
same,z-score,[3],-0.13 (inactive)
same,z-score,[4],0.0481 (inactive)
same,cell count,[1],5540
same,cell count,[2],4830
same,cell count,[3],5230
same,cell count,[4],4980
O=C(O)CCCCCC[C@@H]1[C@@H](CC[C@@H](O)CCc2cccc(C(F)(F)F)c2)[C@H](O)C[C@@H]1O,z-score,,-0.0245 (inactive)
same,cell count,,4710
COc1ccc(-c2nc3cc(F)ccc3s2)cc1OC,z-score,,-0.706 (inactive)
same,cell count,,5090
O=C(/C=C/c1cccc(C(=O)NO)c1)NO,z-score,,3.39 (active)
same,cell count,,4470
O=C(O)/C=C/c1ccc(O)c(O)c1,z-score,,-0.483 (inactive)
same,cell count,,5860
COc1ccc(/C=C/C(=O)Nc2c(O)cccc2C(=O)O)cc1OC,z-score,,-0.476 (inactive)
same,cell count,,5390
CCCCCCCCCC(=O)N[C@@H](CN1CCOCC1)[C@@H](O)c1ccccc1,z-score,,0.0636 (inactive)
same,cell count,,5620
COC1CC2CCC(C)C(O)(O2)C(=O)C(=O)N2CCCCC2C(=O)OC(C(C)CC2CCC(O)C(OC)C2)CC(=O)C(C)C=C(C)C(O)C(OC)C(=O)C(C)CC(C)C=CC=CC=C1C (centres undefined),z-score,[1],0.756 (inactive)
same,z-score,[2],0.731 (inactive)
same,z-score,[3],1.2 (inactive)
same,z-score,[4],1.21 (inactive)
same,cell count,[1],2980
same,cell count,[2],3130
same,cell count,[3],2660
same,cell count,[4],2720
CO[C@H]1C[C@@H]2CC[C@@H](C)[C@@](O)(O2)C(=O)C(=O)N2CCCC[C@H]2C(=O)O[C@H]([C@@H](C)C[C@@H]2CC[C@@H](O)[C@H](OC)C2)CC(=O)[C@H](C)/C=C(\C)[C@@H](O)[C@@H](OC)C(=O)[C@H](C)C[C@H](C)/C=C/C=C/C=C/1C,z-score,,2.24 (active)
same,cell count,,4010
COC1C[C@@H]2CCC(C)[C@@](O)(O2)C(=O)C(=O)N2CCCC[C@@H]2C(=O)O[C@@H](C(C)CC2CCC(n3cnnn3)C(OC)C2)CC(=O)C(C)C=C(C)C(O)C(OC)C(=O)C(C)CC(C)C=CC=CC=C1C (some centres undefined),z-score,[1],0.366 (inactive)
same,z-score,[2],0.334 (inactive)
same,z-score,[3],0.739 (inactive)
same,z-score,[4],1.14 (inactive)
same,cell count,[1],4410
same,cell count,[2],4360
same,cell count,[3],4240
same,cell count,[4],3590
Cc1ccc(C(=O)Nc2ccc(Oc3cc4cnn(C)c4cc3-c3cn[nH]c3)c(F)c2)c(=O)n1-c1ccc(F)cc1,z-score,[5],-0.888 (inactive)
same,z-score,[7],-0.95 (inactive)
same,z-score,[6],-1.73 (inactive)
same,z-score,[4],-2.48 (inactive)
same,cell count,[5],7640
same,cell count,[7],6950
same,cell count,[6],7070
same,cell count,[4],6390
CC/C=C\C/C=C\C/C=C\C/C=C\C/C=C\CCCC(=O)O[C@H](COCCCCCCCCCCCCCCCC)COP(=O)([O-])OCC[N+](C)(C)C,z-score,,-1.23 (inactive)
same,cell count,,5300
CCCCC[C@H](O)/C=C/[C@@H]1[C@@H](C/C=C\CCCC(=O)NC(CO)CO)[C@@H](O)C[C@H]1O,z-score,,-0.166 (inactive)
same,cell count,,5460
COc1cc(C(=O)NS(=O)(=O)c2ccccc2C)ccc1Cc1cn(C)c2ccc(NC(=O)OC3CCCC3)cc12,z-score,,-0.169 (inactive)
same,z-score,[1],-0.186 (inactive)
same,z-score,[2],0.251 (inactive)
same,z-score,[3],-0.394 (inactive)
same,z-score,[4],0.0319 (inactive)
same,cell count,,4650
same,cell count,[1],5870
same,cell count,[2],5520
same,cell count,[3],5910
same,cell count,[4],4990
CN1CCc2c(c3ccccc3n2Cc2ccc(C(=O)NO)cc2)C1,z-score,[5],-0.165 (inactive)
same,z-score,[7],-0.118 (inactive)
same,z-score,[6],-0.0772 (inactive)
same,z-score,[4],0.0302 (inactive)
same,cell count,[5],5170
same,cell count,[7],5040
same,cell count,[6],4790
same,cell count,[4],4770
Cn1cc(CNCC2CCN(c3ncc(C(=O)NO)cn3)CC2)c2ccccc21,outcome,library stock 400 µM,inactive; censored for cell count
same,outcome,library stock 2 mM,inactive; censored for cell count
same,outcome,library stock 10 mM,inactive; censored for cell count
same,z-score,[1],10.5 (active)
same,cell count,[1],1710
Nc1nc(OC(c2ccc(-c3cccc(F)c3)cc2)C(F)(F)F)cc(-c2ccc(CC(N)C(=O)O)cc2)n1 (centres undefined),z-score,[1],-0.00893 (inactive)
same,z-score,[2],-0.406 (inactive)
same,z-score,[3],-0.0477 (inactive)
same,z-score,[4],-0.333 (inactive)
same,cell count,[1],4780
same,cell count,[2],5340
same,cell count,[3],4660
same,cell count,[4],4880
CCCCCC(=O)CC[C@H]1C(=O)C[C@H](O)[C@@H]1C/C=C\CCCC(=O)O,z-score,,0.618 (inactive)
same,cell count,,5420
CN1CCN(c2ccc(Nc3c4ccccc4nc4ccccc34)cc2)CC1,outcome,library stock 2 mM,inactive; censored for cell count
same,outcome,library stock 10 mM,inactive; censored for cell count
same,z-score,[5],0.226 (inactive)
same,z-score,[1],-0.0401 (inactive)
same,z-score,[7],0.109 (inactive)
same,z-score,[2],1.07 (inactive)
same,z-score,[6],0.208 (inactive)
same,cell count,[5],6220
same,cell count,[1],5080
same,cell count,[7],5990
same,cell count,[2],4020
same,cell count,[6],6120
CS(=O)(=O)Nc1ccc([N+](=O)[O-])cc1Oc1ccccc1,z-score,,1.64 (inactive)
same,cell count,,4310
COc1cc(NS(C)(=O)=O)ccc1Nc1c2ccccc2nc2ccccc12,outcome,library stock 2 mM,inactive; censored for cell count
same,outcome,library stock 10 mM,inactive; censored for cell count
same,z-score,[1],0.627 (inactive)
same,z-score,[2],2.51 (active)
same,cell count,[1],4290
same,cell count,[2],2280
COCC(c1ccc(C(F)(F)F)cc1)N1CCN(C2(C)CCN(C(=O)c3c(C)ncnc3C)CC2)CC1C (centres undefined),z-score,[1],-0.275 (inactive)
same,z-score,[2],-0.0621 (inactive)
same,z-score,[3],-0.0993 (inactive)
same,z-score,[4],0.309 (inactive)
same,cell count,[1],6100
same,cell count,[2],5370
same,cell count,[3],5980
same,cell count,[4],5030
CC(C(=O)Nc1cccc(N=Cc2c(O)ccc3ccccc23)c1)c1ccccc1 (centres undefined),z-score,,-0.78 (inactive)
same,cell count,,5730
COc1ccccc1Oc1c(NS(=O)(=O)c2ccc(C)cn2)nc(-c2ccncc2)nc1OC,z-score,[5],-0.0599 (inactive)
same,z-score,[7],-0.113 (inactive)
same,z-score,[6],0.0903 (inactive)
same,z-score,[4],0.0187 (inactive)
same,cell count,[5],7280
same,cell count,[7],6760
same,cell count,[6],7600
same,cell count,[4],7550
CCCCCCCCCCCCCCCC(=O)OC[C@H](COP(=O)([O-])OCC[N+](C)(C)C)OC(=O)CCCCCCCC(=O)/C=C/C(=O)O,z-score,,-0.738 (inactive)
same,cell count,,5950
CCCCC[C@H](O)/C=C/[C@@H]1[C@H](C/C=C\CCCC(=O)O)[C@@H](O)C[C@H]1O,z-score,,-0.418 (inactive)
same,cell count,,5540
O=C(Nc1ccc(S(=O)(=O)Nc2ccccc2Cl)c(Cl)c1)c1ccccn1,z-score,[1],-0.0523 (inactive)
same,z-score,[2],0.247 (inactive)
same,z-score,[3],0.0843 (inactive)
same,z-score,[4],-0.408 (inactive)
same,cell count,[1],5940
same,cell count,[2],5620
same,cell count,[3],5480
same,cell count,[4],5970
Cc1cc(Nc2cc(NC(=O)c3c(Cl)cccc3Cl)ccn2)nc(N)n1,outcome,library stock 10 mM,inactive
same,z-score,[5],-0.552 (inactive)
same,z-score,[7],2.25 (active)
same,z-score,[6],7.34 (active)
same,cell count,[5],7000
same,cell count,[7],3680
same,cell count,[6],1560
Cc1cc(Nc2ccc(NC(=O)c3ccc(Nc4ccnc5ccccc45)cc3)cc2)nc(N)n1,outcome,library stock 10 mM,inactive; censored for cell count
same,z-score,[1],-0.573 (inactive)
same,z-score,[2],-0.616 (inactive)
same,z-score,[3],-0.871 (inactive)
same,cell count,[1],6440
same,cell count,[2],6580
same,cell count,[3],6140
COc1ccc(C(=O)C(=O)c2ccccc2)cc1,z-score,[5],-0.147 (inactive)
same,z-score,[7],-0.127 (inactive)
same,z-score,[6],-0.0906 (inactive)
same,z-score,[4],-0.261 (inactive)
same,cell count,[5],5340
same,cell count,[7],4770
same,cell count,[6],4920
same,cell count,[4],4940
CCCCCCCCCCCCCCCC(=O)SCCOP(=O)([O-])OCC[N+](C)(C)C,z-score,,0.0631 (inactive)
same,cell count,,5610
COc1cc(C(=O)N2CCC(N3CCN(C)CC3)CC2)ccc1Nc1ncc2c(n1)N(C)c1ccccc1C(=O)N2C,z-score,[1],-0.05 (inactive)
same,z-score,[2],0.293 (inactive)
same,z-score,[3],2.34 (active)
same,z-score,[4],4.4 (active)
same,cell count,[1],4870
same,cell count,[2],4880
same,cell count,[3],4160
same,cell count,[4],3320
COc1cc(C(=O)NC2CCN(C)CC2)ccc1Nc1ncc2c(n1)N(C1CCCC1)C(C)CC(=O)N2C (centres undefined),outcome,library stock 10 mM,inactive; censored for cell count
same,z-score,[1],-0.18 (inactive)
same,z-score,[2],-0.538 (inactive)
same,z-score,[3],-0.076 (inactive)
same,cell count,[1],4460
same,cell count,[2],4710
same,cell count,[3],4310
CCC1C(=O)N(C)c2cnc(Nc3ccc(C(=O)NC4CCN(C)CC4)cc3OC)nc2N1C1CCCC1 (centres undefined),outcome,library stock 80 µM,inactive; censored for cell count
same,outcome,library stock 400 µM,inactive; censored for cell count
same,outcome,library stock 2 mM,inactive; censored for cell count
same,outcome,library stock 10 mM,inactive; censored for cell count
CCCCC[C@@H](O)/C=C/[C@@H]1[C@H](C/C=C\CCCC(=O)O)[C@@H](O)C[C@H]1O,z-score,,-0.594 (inactive)
same,cell count,,5750
COCCOc1ccc2c(c1)ncn2-c1ccc2cccc(N3CCC(N)CC3)c2n1,outcome,library stock 10 mM,inactive; censored for cell count
same,z-score,[1],1.84 (inactive)
same,z-score,[2],2.21 (active)
same,z-score,[3],2.12 (active)
same,cell count,[1],4940
same,cell count,[2],5070
same,cell count,[3],4020
CCCCC[C@H](O)CC[C@@H]1[C@@H](C/C=C\CCCC(=O)O)[C@@H](O)C[C@H]1O,z-score,,-1.49 (inactive)
same,cell count,,6030
